Test results published in PubChem BioAssay (NCI).
Compounds without any hit were thinned out: in the full panel of roughly 79,000, 15% have a hit. Unmarked numbers belong to inactive results. Rule as the data show it: active = growth inhibition above about 70%; inactive = the rest. Where a SMILES comes first, the peptide text is derived from it. The star is where a group is joined. Cbz = O=C(OCc1ccccc1)*

Experiment: NCI Yeast Anticancer Drug Screen. Data for the mlh1 rad18 strain (AID 175)
Settings: S. cerevisiae mlh1 rad18 strain growth inhibition; at 50.0 µM; active compounds read high
How it was run: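 A repair-deficient yeast strain is exposed to test compound, and growth is scored relative to vehicle-treated controls.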

SMILES	growth inhibition
Cc1ccc(S(=O)(=O)N/N=C/c2oc(-c3ccncc3)c(-c3ccncc3)c2[N+](=O)[O-])cc1	17.1%
O=C1C=C(Nc2cccnc2)c2ccccc2C1=O	8.8%
COc1ccc(-c2coc3cc(O)cc(O)c3c2=O)cc1	62.9%
Cn1cc(/C=C/C(=O)c2ccccc2[N+](=O)[O-])c2ccccc21	2.85%
C=CCOC(C)OCC=C	-0.15%
O=c1[nH]nnc2ccccc12	-0.55%
COc1ccc(C)c(C2=CCCCC2)c1	-15.8%
C=CCc1ccc(O)c(OC)c1	25%
O=C1NCC2(CCN(Cc3ccccc3)CC2)N1c1ccccc1	13.7%
CN(C)c1nc2[nH]ncc2c(=O)[nH]1	0.8%
Cc1c(-c2ccc3c(c2)COC3)sc(N)c1C#N	-5.4%
COc1ccc(NC(=O)CC(=O)N/N=C/c2ccc(N(CCC#N)S(=O)(=O)c3ccccc3)cc2)cc1	-2.75%
CC12CC(=O)C3C(CCC4=CC(=O)CCC43C)C1CC=C2CC(=O)O (stereo not given)	-11.2%
COc1ccc(C2S/C(=C\c3cccc(O)c3)C(=O)N2NC(=O)Cc2ccccc2)cc1 (stereo not given)	10.9%
CCS(=O)(=O)OCCOC	10.2%
O=C1C=C/C(=N/c2ccc(O)o2)c2ccccc21	60%
CCCN1CCc2c([nH]c3cc(OC)ccc23)C1C (stereo not given)	3.2%
CC(C)=NC(C(=O)O)C(C)(C)S (stereo not given)	-17.1%
COC(=O)C(NC(=O)C(C)NC(=O)C1CCCN1C(=O)CNC(=O)C(CO)NC(=O)C(NC(=O)OCc1ccccc1)C(C)O)C(C)O (stereo not given) (Cbz-TSGPAT-OMe; configuration not given here)	10.6%
CCCCC(CC)CN(CC(CC)CCCC)C(=O)C(C)OC(=O)C(CC)CCCC (stereo not given)	16.9%

SMILES	growth inhibition
CCC(=O)Nc1cc([N+](=O)[O-])cc([N+](=O)[O-])c1	-23.6%
C=C(Br)CNCC(=C)Br	-18.6%
CN(C)Cc1cc(C(=O)/C=C/c2c(Cl)cccc2Cl)cc(CN(C)C)c1O	-18.9%
CC(C)(C)c1ccc(C(=O)N2CCOC23CCCCC3)cc1	-38.5%
O=C(O)c1ccc(C2C3C=CC(C3)C2[N+](=O)[O-])cc1 (stereo not given)	-35.5%
CCC/C=C/c1cc2c(cc1O)CC[C@@H]1[C@@H]2CC[C@]2(C)[C@@H](O)CC[C@@H]12	23.9%
O=C1c2ccccc2-c2oc(=O)c3ccccc3c21	-15.9%
O=c1[nH]c2cc(Cl)ccc2nc1/C=C(\O)c1cccc2ccccc12	35%
CC(=O)OC/C=C(\C)CCC=C(C)C	-5.15%
CCCCCCCSCC(O)COC(c1ccccc1)(c1ccccc1)c1ccccc1 (stereo not given)	-20.6%
NC(=O)NNc1ccccc1	-29.2%
Cn1c(=O)c(C(c2ccccc2)c2c(O)c3ccccc3n(C)c2=O)c(O)c2ccccc21	15.8%
CCCc1[nH]n(-c2cccc([N+](=O)[O-])c2)c(=O)c1N=Nc1ccc(Cl)cc1	26.9%
N#CCCN(c1ccc(C=O)cc1)S(=O)(=O)c1ccccc1	-15.7%
O=[N+]([O-])c1c(O)c(O)c2ccccc2c1Nc1ccccc1	-1.65%
COc1ccc(OC)c(CCCCC(N)=O)c1	-9.55%
c1ccc(CCN=C2c3ccccc3-n3cccc32)nc1	16.4%
CSc1nnc(CCC(=O)Nc2ccc(Cl)cc2Cl)o1	-10.2%
COc1cc(C(=O)Nc2ccc(S(=O)(=O)Nc3nc(C)cc(C)n3)cc2)cc(OC)c1OC	-10.4%
COC(=O)C1(CC(=O)CC(=O)CC2(C(=O)OC)NC(=S)NC(=O)C2C#N)NC(=S)NC(=O)C1C#N (stereo not given)	13.8%
